Results as given in PubChem BioAssay.

The compounds below were run against Dickkopf-related protein 1 (Homo sapiens) (UniProt O94907) (assay: DKK1 binders on small-molecule microarrays, primary screen, biochemical, small-molecule microarray, 635 nm fluorescence scan (AID 1106;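 note: score merges emission near 667 nm with signal to noise over three replicate slides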)). Details: DKK1 binding, higher = more signal.
Chain of Dickkopf-related protein 1 (Homo sapiens) (O94907 whole entry, looked up): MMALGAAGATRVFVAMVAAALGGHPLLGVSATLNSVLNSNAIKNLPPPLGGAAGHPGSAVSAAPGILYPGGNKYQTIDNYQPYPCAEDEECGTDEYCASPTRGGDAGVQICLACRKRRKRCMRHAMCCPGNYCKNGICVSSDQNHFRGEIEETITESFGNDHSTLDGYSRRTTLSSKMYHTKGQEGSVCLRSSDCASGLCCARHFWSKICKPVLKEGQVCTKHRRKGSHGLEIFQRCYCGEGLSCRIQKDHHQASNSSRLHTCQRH

Going from COc1ccc([Si](C)(C)[C@@H]2[C@@H](CC(=O)N3Cc4ccccc4C[C@H]3CO)O[C@]3(C(=O)N(C)c4ccccc43)[C@H]2C)cc1 to CCOC(=O)C[C@H]1[C@H](OC(=O)c2cc3ccccc3oc2=O)[C@@H](NC(=O)Cc2ccc(OC)cc2)c2cc(OCCCO)ccc2N1C(=O)c1ccc2ccccc2n1, the composite z-score falls from 0.874 to 0.578.

Going from O=C(N1CCCCC1)[C@@]1(CCS(=O)(=O)c2ccccc2)COC(c2ccc(OCCCO)cc2)=N1 to CCOC(=O)C[C@H]1[C@H](OC(=O)Cc2ccc3c(c2)OCO3)[C@@H](NC(=O)Cc2ccc(OC)cc2)c2cc(OCCCO)ccc2N1C(=O)c1ccc2ccccc2n1, the composite z-score rises from 0.495 to 0.567.

Compared with O=C1NC(=O)C2C1C=CC(C(O)CCc1ccccc1)N2Nc1ccc(Cl)cc1Cl (stereo not given), COC(=O)c1c2oc(c1C(=O)OC)C(=O)N(Cc1ccccc1)Cc1cn(nn1)C[C@H](Cc1ccccc1)NC(=O)N[C@H](CO)CC2 is higher in composite z-score: -0.743 for the first, -0.0193 for the second.

First: C=CCC(OC(C)=O)[C@@H]1[C@@H](N(Cc2cc3ccccc3o2)C(=O)c2ccc(-c3ccccc3)cc2)c2cc(OCCCO)ccc2N1C(=O)c1ccc2ccccc2c1 (stereo not given in full)
Second: COCCOC(=O)N1C(=O)[C@@]2(c3cc(C#CC4=CCCCC4)ccc31)[C@H](c1ccc(OCCO)cc1)N1[C@H](c3ccccc3)[C@H](c3ccccc3)OC(=O)[C@H]1[C@@H]2C(=O)NC[C@H](O)c1ccccc1
The composite z-score of the first is lower: 0.227 for the first, 1.32 for the second.

Going from NC(N)=NCCCn1cc(CNC(=O)[C@@H](N)Cc2ccccc2)nn1 to NC(=O)N1C(=O)C2C(C1=O)C1C=C(CCCO)C2C(c2cccs2)N1Cc1cccc(OC(F)(F)F)c1 (stereo not given), the composite z-score falls from 0.0571 to -0.184.
